High-throughput results deposited in PubChem by National Center for Advancing Translational Sciences (NCATS).
The list is not random: actives were taken first. Their share in the collection is about 11%.
IMPase cell inh = cell-permeable inhibitors of inositol monophosphatase (IMPase); CHO-M1 cells, IP1 accumulation, HTRF TR-FRET ratio; P97697; 120,000 tested, under 10 active; inhibition (IP1 accumulation), % at 46.1 µM; active = well fitted curve in the direction sought with a large enough effect in the signal ratio, not every such curve was filed as active; inconclusive = small, poorly fitted or top-dose-only effect, or a change in a side signal; inactive = no such curve, though single readings can be large or run the other way; the % refers to the signal ratio;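 also: cells stimulated with carbachol in lithium chloride buffer; plate controls were DMSO basal wells for no effect and reference inhibitor wells for full effect; higher means more IMPase inhibition seen as more IP1 and lower FRET ratio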
Target sequence (P97697 whole entry, looked up): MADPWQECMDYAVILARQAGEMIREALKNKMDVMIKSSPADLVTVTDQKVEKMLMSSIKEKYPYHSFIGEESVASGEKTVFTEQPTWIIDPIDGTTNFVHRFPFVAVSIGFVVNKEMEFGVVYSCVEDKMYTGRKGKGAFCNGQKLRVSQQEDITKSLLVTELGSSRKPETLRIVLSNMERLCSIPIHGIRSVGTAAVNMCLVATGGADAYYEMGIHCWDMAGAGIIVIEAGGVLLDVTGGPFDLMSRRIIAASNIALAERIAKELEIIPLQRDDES
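The IP-One HTRF competitive assay in carbachol-stimulated CHO-M1 cells quantifies cellular IP1. Compounds spanned up to 46 uM final, and activity is expressed as AC50 from concentration-response fits of the ratio and donor data.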
ALOX12 inhib = 12-hLO (ALOX12) enzyme inhibition; P18054; purified 12-hLO, xylenol orange hydroperoxide absorbance; Potency, µM (series often up to 57.1 µM), without a hit: top-dose activity change, negative = inhibition, most hits filed as inhibitors; hit rate 0.12% among 150,000; AID 1452; also: potency is read from the fitted curve at half-maximal effect; nearly all actives have a fitted effect of over 55% in size
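Hydroperoxide output read as Fe(III)-xylenol orange absorbance, 573-to-405 nm ratio, after 30 min reaction with 40 uM arachidonic acid. Enzyme: 150 nM purified human 12hLO, 15 min compound preincubation; 25 mM Hepes pH 7.0, room temperature.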
PNC assembly inh = inhibitors of perinucleolar compartment assembly | activity change (PNC), negative = inhibition, % at 10 µM | PC3M PTB-GFP, PNC prevalence imaging, 16 h; stronger effect = lower value | hit rate 3.1% among 140,000;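 active = readout at or below -70, meaning at least 70% loss of cells showing the perinucleolar compartment, a nuclear body marking cancer cells; inconclusive = readout between -30 and a set limit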;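 also: plate controls were DMSO wells for no effect and camptothecin positive control wells for full effect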
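Read-out is percentage of cells bearing a perinucleolar compartment, from automated 20x imaging of fixed, Hoechst-stained PC3M PTB-GFP cells. Cells were seeded 4 h, then exposed 16 h to compound (23 nl of library stock) in duplicate plates.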
IMPase Li cell = cell-permeable IMPase inhibitors with lithium potentiation; CHO-M1 cells, IP1 TR-FRET (IP-One), carbachol + lithium; Potency, µM (highest dose often 59.4 µM), for inactives: at the top dose activity, negative = IMPase inhibition, most hits filed as inhibitors; hit rate 0.35% among 210,000;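 also: IP1 builds up when IMPase is blocked and the TR-FRET signal falls; potency is read from the fitted curve at half-maximal effect; plate controls were basal vehicle for no effect and high inhibitor control for full effect; nearly all actives have a fitted effect of over 50% in size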
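Test compounds were applied to CHO-M1 cells previously cultured for 16–30 h at 2000 per well. A small lithium amount accompanied them; after 30 min at 37C, IP1 was quantified by TR-FRET.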
ALDH1A1 inh = blocks purified human ALDH1A1 activity. P00352. AID 1030. Purified ALDH1A1, NADH fluorescence, propionaldehyde substrate. Potency, µM (doses to about 75.3 µM), for the others: top-dose activity, negative = inhibition, usual class: inhibitors. hit rate 7.3% among 220,000; active = well fitted inhibition curve with a large enough effect, not every such curve was filed as active; inconclusive = small, poorly fitted or top-dose-only effect, or another doubt; inactive = no such curve, though single readings can be large or run the other way;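 also: potency is read from the fitted curve at half-maximal effect; plate controls were no enzyme wells and a reference inhibitor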
HPGD inh = blocks human HPGD enzyme activity. P15428. purified HPGD, NADH fluorescence kinetic, PGE2 substrate. Potency, µM, inactives show at the highest dose activity change, negative = inhibition, actives largely listed as inhibitors. hit rate 4.3% among 150,000. AID 894; active = well fitted inhibition curve with a large enough effect, not every such curve was filed as active; inconclusive = small, poorly fitted or top-dose-only effect, or another doubt; inactive = no such curve, though single readings can be large or run the other way; also: potency is read from the fitted curve at half-maximal effect
Target sequence (P15428 whole entry, looked up): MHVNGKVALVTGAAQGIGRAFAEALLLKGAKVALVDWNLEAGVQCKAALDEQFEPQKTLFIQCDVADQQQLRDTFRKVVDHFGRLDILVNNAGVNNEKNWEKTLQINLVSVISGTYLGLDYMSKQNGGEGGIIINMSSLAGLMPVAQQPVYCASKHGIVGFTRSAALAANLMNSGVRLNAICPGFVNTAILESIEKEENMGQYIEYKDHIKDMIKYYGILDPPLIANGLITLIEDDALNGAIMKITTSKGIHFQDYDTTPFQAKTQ
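NADH formation kinetics: reaction with 30 uM PGE2 and 1 mM NAD+ (final), 20 nM enzyme, Tris-HCl pH 8 with Tween 20, after 15 min compound preincubation at room temperature. Fluorescence change, last versus first of five reads.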
* = called active by the depositor; u = inconclusive; x = not tested or not shown; [ ] = another dose, or the depositor's remark. Unless noted, calls follow the shape of the dose curve; as a rule, active = well fitted curve in the direction sought with a large enough effect; inconclusive = small, poorly fitted or top-dose-only effect, or another doubt; inactive = no such curve, though single readings can be large; an effect the other way counts as inactive or inconclusive. Unless noted, % is scaled to controls: 0 for no effect and ±100 for the full control effect.

SMILES	IMPase cell inh	ALOX12 inhib	PNC assembly inh	IMPase Li cell	ALDH1A1 inh	HPGD inh
Cc1csc(C(=O)O)c1NC(=O)c1cccc([N+](=O)[O-])c1	x	x	x	-1%	14µM*	x
Cc1cc(C)cc(OCCCn2c(-c3ccc(Cl)cc3)nc3ccccc3c2=O)c1	5	x	x	x	x	x
c1ccc(-c2nn3c(-c4ccco4)nnc3s2)nc1	6	-4%	4	-16%[38.3 µM]	24µM*	-22%
CN1/C(=C\C(=O)C[n+]2ccc3ccccc3c2)C(C)(C)c2ccccc21	x	x	x	16%	5%	x
O=c1c(CN2CCN(c3ccccn3)CC2)coc2ccccc12	x	-3%	9	18%	25µM*	-2%
COc1ccc(C(=O)N2CCCc3ccccc32)cc1	4	3%	u	20%[38.3 µM]	u	-22%
COc1ccc(C(C)=O)cc1CSc1nc2ccccc2c(=O)n1-c1ccccc1C	x	-4%	-9	4%	u	-1%
O=C(CC(=O)c1ccccc1)Nc1cc(C(F)(F)F)ccc1Cl	11	-3%	-21	2%	u	-8%
COc1ccc(C2CC(c3ccc4ccccc4c3)=NN2C(=O)CN2C(=O)CCC2=O)cc1 (centres undefined)	x	x	x	7%	u	x
COC(=O)C1C2C=CC(C3CC23)C1C(=O)OCC(=O)c1ccc(OC)cc1 (centres undefined)	-2	-1%	16	26%[38.3 µM]	6.3µM*	28µM*
NS(=O)(=O)c1ccc(CNS(=O)(=O)c2ccc(Cl)nc2)cc1	x	x	x	6%	22µM*	x
CC(C)NC(=O)c1ccc2c(c1)N(CC(=O)N1CCOCC1)C(=O)C(C)(C)O2	12	-6%	-5	3%[38.3 µM]	7%	1%
COc1ccccc1C(=O)NCCn1cc(SCC(=O)Nc2nnc(C)s2)c2ccccc21	10	-1%	u	14%[38.3 µM]	0.32µM*	-15%
CCCCn1c(CNC(=O)CCC)nc2ccccc21	10	0%	-25	29%[38.3 µM]	9%	u
N#Cc1c(N)sc2c1CCN(CCc1ccccc1)C2	5	4%	236	5%	u	-30%
CC(=O)OC[C@@]1(O)C[C@@]23CC[C@@H]4c5ccoc5CC[C@@]4(C)[C@@H]2CCC1C3	x	x	x	17%	0%	-4%
CC1(C)Cc2c(sc(NC(=S)NC(=O)c3ccccc3)c2C(=O)O)CO1	x	x	x	-9%	22µM*	x
c1ccc2c(CN3CCCCC3)csc2c1	x	3%	-2	4%	3%	3%
Cc1cccc(N(C(=O)Cn2nnc3ccccc32)C(C(=O)NC(C)(C)C)c2ccsc2)c1 (centres undefined)	10	1%	-94*	-5%	11%	-4%
O=C(CCn1c(=O)c2ccccc2n(Cc2cccc([N+](=O)[O-])c2)c1=O)N1CCc2ccccc2C1	x	2%	44	12%	u	16µM*
COc1ccc(CNCc2cccc(Oc3ccccc3)c2)cc1	x	x	x	12%	14µM*	x
CCOCc1nnc(NC(=O)CSCc2ccccc2)s1	2	1%	-18	2%[38.3 µM]	u	-3%
Cc1ccc(/C=N/NS(=O)(=O)c2ccc([N+](=O)[O-])cc2)o1	x	-4%	-2	-3%	-3%	-3%
CC1CCC2C(=O)N(c3cccc(OS(=O)(=O)c4ccccc4)c3)C(=O)C2C1 (centres undefined)	x	0%	31	11%	13µM*	-13%
CCOC(=O)c1sc(NC(=O)c2ccccc2)cc1C	10	2%	17	-4%[38.3 µM]	u	u
SMILES	IMPase cell inh	ALOX12 inhib	PNC assembly inh	IMPase Li cell	ALDH1A1 inh	HPGD inh
COc1ccccc1OCC(=O)NCc1ccco1	1	2%	14	-8%[38.3 µM]	0%	u
COC(=O)c1ccc(N2CCN(C(C)=O)CC2)c(NC(=O)COc2ccccc2C)c1	x	x	x	12%	7.9µM*	x
COc1ccc(S(=O)(=O)NCCc2ccccc2)cc1	12	-2%	23	34%[38.3 µM]	u	3%
Cc1ccccc1CNC1CCCCC1	x	-2%	u	-1%	6%	3%
Cc1cc(OCCOCCNC(C)C)cc(C)c1Cl	-1	-5%	31	34%[38.3 µM]	-13%	6%
Cc1ccc(CNC(=O)COC(=O)c2cnc(C)cn2)cc1	x	x	x	-10%	5%	x
S=C(NCc1cccnc1)Nc1cccc2ccccc12	x	1%	-7	6%	5µM*	-20%
CCCCc1c(O)n(-c2ccccc2)[nH]c1=O	x	-7%[0.00818 µM]	x	-7%	0%	-10%
COCC(=O)Nc1ccc(OC)c(Cl)c1	x	x	x	2%	-6%	x
CCN(CC)S(=O)(=O)N1CCC(C(=O)NCc2ccc3c(c2)OCO3)CC1	x	-3%	-2	-2%	u	-16%
CC(=O)O[C@@]1(C(C)=O)CCC2C3CC(C)C4=CC(=O)CC[C@@]4(C)C3CC[C@]21C (some centres undefined)	x	-2%	x	17%	4%	4%
c1ccc(CN(CCN(Cc2ccccn2)Cc2ccccn2)Cc2ccccn2)nc1	x	x	x	54%	-14%	x
COc1ccccc1NS(=O)(=O)c1cc(N2Cc3ccccc3C2=N)ccc1N1CCOCC1	x	x	x	9%	8.9µM*	x
CCN(CC)S(=O)(=O)c1ccc(N2CCOCC2)c(NS(=O)(=O)c2ccc(C)cc2)c1	x	-1%	9	12%	2.2µM*	-22%
Cc1csc(SCC(=O)Nc2ccc(S(=O)(=O)N3CCCC3)cc2)n1	-4	1%	15	13%[38.3 µM]	14µM*	-18%
Cc1cc2cc3c(cc2nc1SCC(=O)N1c2ccccc2CC1C)OCO3 (centres undefined)	-7	-6%	-100*	11%	-2%	-30%
C=CCC(C)(O)c1ccccc1 (centres undefined)	x	x	x	13%	4%	-14%
O=C1N2CCCc3cccc(c32)C12Nc1ccccc1S2 (centres undefined)	1	-21%	10	28%[38.3 µM]	14µM*	-17%
CCOc1ncccc1C(=O)OCC(=O)c1cccc(Br)c1	x	x	x	7%	-2%	x
